The whole screen tested about 5,500 compounds, of which about 2,000 (36%) were called active. Another 18% or so got no clear call; they are omitted. Rule as the data show it: active = normalized growth mostly below about 0.91 (no sharp cut-off); inconclusive = no clear call, values can overlap the other calls; inactive = mostly above about 0.92. Some of the results follow.
Assay: chemical genetic growth profiling, strain panel (AID 1159580);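 also: tested at 20 µM; growth read once vehicle control cultures reached saturation at 30 °C; 1 = growth at the plate median or of vehicle wells; lower values mean less growth of the strain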
Conditions: growth OD

Measured: normalized growth

CC(=O)O[C@@H]1CC2C(C)(C)[C@H](O)C[C@H](O)[C@]2(C)C2CC[C@@]3(C)[C@H](c4ccoc4)OC(=O)[C@H]4O[C@]43[C@@]21C (stereo not given in full)
inactive: S. cerevisiae deletion strains, locus YAL021C, strain ccr4, hits give low values 1.01 | S. cerevisiae deletion strains, locus YAL026C, strain drs2, hits give low values 0.993 | S. cerevisiae deletion strains, locus YAL030W, strain snc1, hits give low values 0.995 | S. cerevisiae deletion strains, locus YBL061C, strain skt5, hits give low values 0.988 | S. cerevisiae deletion strains, locus YBR009C, strain hhf1, hits give low values 0.974 | S. cerevisiae deletion strains, locus YBR021W, strain FUR4, hits give low values 0.959 | S. cerevisiae deletion strains, locus YBR023C, strain chs3, hits give low values 0.985 | S. cerevisiae deletion strains, locus YBR171W, strain sec66, hits give low values 0.986 | S. cerevisiae deletion strains, locus YBR229C, strain ROT2, hits give low values 0.952 | S. cerevisiae deletion strains, locus YBR231C, strain swc5, hits give low values 0.983 | S. cerevisiae deletion strains, locus YBR279W, strain paf1, hits give low values 0.988 | S. cerevisiae deletion strains, locus YCL011C, strain gbp2, hits give low values 0.984 | S. cerevisiae deletion strains, locus YCL016C, strain dcc1, hits give low values 0.996 | S. cerevisiae deletion strains, locus YCL029C, strain bik1, hits give low values 0.987 | S. cerevisiae deletion strains, locus YCL061C, strain MRC1, hits give low values 0.99 | S. cerevisiae deletion strains, locus YCL069W, strain vba3, hits give low values 0.989 | S. cerevisiae deletion strains, locus YCR088W, strain abp1, hits give low values 0.995 | S. cerevisiae deletion strains, locus YDL005C, strain med2, hits give low values 0.985 | S. cerevisiae deletion strains, locus YDL035C, strain GPR1, hits give low values 0.982 | S. cerevisiae deletion strains, locus YDL040C, strain nat1, hits give low values 0.984 | S. cerevisiae deletion strains, locus YDL074C, strain BRE1, hits give low values 0.987 | S. cerevisiae deletion strains, locus YDL101C, strain DUN1, hits give low values 1 | S. cerevisiae deletion strains, locus YDL185W, strain tfp1, hits give low values 0.981 | S. cerevisiae deletion strains, locus YDL192W, strain arf1, hits give low values 0.988 | S. cerevisiae deletion strains, locus YDR001C, strain nth1, hits give low values 0.979 | S. cerevisiae deletion strains, locus YDR069C, strain doa4, hits give low values 0.983 | S. cerevisiae deletion strains, locus YDR101C, strain arx1, hits give low values 0.957 | S. cerevisiae deletion strains, locus YDR137W, strain rgp1, hits give low values 1.03 | S. cerevisiae deletion strains, locus YDR159W, strain sac3, hits give low values 0.968 | S. cerevisiae deletion strains, locus YDR162C, strain NBP2, hits give low values 0.993 | S. cerevisiae deletion strains, locus YDR195W, strain ref2 0.935 | S. cerevisiae deletion strains, locus YDR297W, strain sur2, hits give low values 0.996 | S. cerevisiae deletion strains, locus YDR318W, strain mcm21, hits give low values 0.995 | S. cerevisiae deletion strains, locus YDR334W, strain swr1, hits give low values 0.99 | S. cerevisiae deletion strains, locus YDR335W, strain msn5, hits give low values 0.989 | S. cerevisiae deletion strains, locus YDR388W, hits give low values 0.994 | S. cerevisiae deletion strains, locus YDR392W, strain spt3, hits give low values 0.913 | S. cerevisiae deletion strains, locus YDR502C, strain sam2, hits give low values 1 | S. cerevisiae deletion strains, locus YEL003W, strain gim4, hits give low values 0.987 | S. cerevisiae deletion strains, locus YEL037C, strain rad23, hits give low values 0.987 | S. cerevisiae deletion strains, locus YEL061C, strain CIN8 (second series), hits give low values 0.977 | S. cerevisiae deletion strains, locus YER015W, strain faa2, hits give low values 0.981 | S. cerevisiae deletion strains, locus YER016W, strain bim1, hits give low values 0.99 | S. cerevisiae deletion strains, locus YER110C, hits give low values 0.978 | S. cerevisiae deletion strains, locus YER111C, strain swi4, hits give low values 0.976 | S. cerevisiae deletion strains, locus YER155C, strain BEM2 (second series), hits give low values 0.997 | S. cerevisiae deletion strains, locus YER155C, strain BEM2, hits give low values 1 | S. cerevisiae deletion strains, locus YER167W, strain BCK2, hits give low values 0.98 | S. cerevisiae deletion strains, locus YFR010W, strain ubp6, hits give low values 0.983 | S. cerevisiae deletion strains, locus YGL078C, strain dbp3, hits give low values 1 | S. cerevisiae deletion strains, locus YGL086W, strain mad1, hits give low values 0.996 | S. cerevisiae deletion strains, locus YGL167C, strain pmr1, hits give low values 0.995 | S. cerevisiae deletion strains, locus YGL173C, strain kem1, hits give low values 0.962 | S. cerevisiae deletion strains, locus YGL227W, strain vid30, hits give low values 0.986 | S. cerevisiae deletion strains, locus YGL240W, strain doc1, hits give low values 0.971 | S. cerevisiae deletion strains, locus YGL248W, strain PDE1, hits give low values 1.01 | S. cerevisiae deletion strains, locus YGL253W, strain hxk2, hits give low values 0.955 | S. cerevisiae deletion strains, locus YGR078C, strain PAC10, hits give low values 1.02 | S. cerevisiae deletion strains, locus YGR135W, strain pre9, hits give low values 1.06 | S. cerevisiae deletion strains, locus YGR252W, strain gcn5, hits give low values 1.07 | S. cerevisiae deletion strains, locus YHR013C, strain ard1, hits give low values 0.963 | S. cerevisiae deletion strains, locus YHR027C, strain rpn1, hits give low values 1 | S. cerevisiae deletion strains, locus YHR079C, strain IRE1 (second series), hits give low values 0.987 | S. cerevisiae deletion strains, locus YHR094C, strain hxt1, hits give low values 0.978 | S. cerevisiae deletion strains, locus YHR129C, strain ARP1, hits give low values 0.993 | S. cerevisiae deletion strains, locus YHR142W, strain chs7, hits give low values 0.98 | S. cerevisiae deletion strains, locus YHR200W, strain rpn10, hits give low values 0.983 | S. cerevisiae deletion strains, locus YIL066C, strain RNR3, hits give low values 0.965 | S. cerevisiae deletion strains, locus YIL073C, strain SPO22, hits give low values 0.997 | S. cerevisiae deletion strains, locus YIL125W, strain kgd1, hits give low values 0.946 | S. cerevisiae deletion strains, locus YIR030C, strain dcg1, hits give low values 0.985 | S. cerevisiae deletion strains, locus YJL092W, strain hpr5, hits give low values 0.984 | S. cerevisiae deletion strains, locus YJL095W, strain BCK1 (second series), hits give low values 1 | S. cerevisiae deletion strains, locus YJL095W, strain BCK1, hits give low values 1.05 | S. cerevisiae deletion strains, locus YJL115W, strain asf1, hits give low values 0.984 | S. cerevisiae deletion strains, locus YJL129C, strain trk1, hits give low values 0.979 | S. cerevisiae deletion strains, locus YJL134W, strain LCB3, hits give low values 0.987 | S. cerevisiae deletion strains, locus YJL154C, strain vps35, hits give low values 0.996 | S. cerevisiae deletion strains, locus YJL164C, strain tpk1, hits give low values 0.979 | S. cerevisiae deletion strains, locus YJL166W, strain qcr8, hits give low values 0.99 | S. cerevisiae deletion strains, locus YJL168C, strain set2, hits give low values 0.984 | S. cerevisiae deletion strains, locus YJL187C, strain SWE1 (second series), hits give low values 1.02 | S. cerevisiae deletion strains, locus YJL187C, strain SWE1, hits give low values 1 | S. cerevisiae deletion strains, locus YJR043C, strain POL32, hits give low values 0.963 | S. cerevisiae deletion strains, locus YKL009W, strain mrt4, hits give low values 0.988 | S. cerevisiae deletion strains, locus YKL068W, hits give low values 0.997 | S. cerevisiae deletion strains, locus YKL085W, strain MDH1 (second series), hits give low values 0.994 | S. cerevisiae deletion strains, locus YKL085W, strain MDH1, hits give low values 0.994 | S. cerevisiae deletion strains, locus YKL160W, strain elf1, hits give low values 1.02 | S. cerevisiae deletion strains, locus YKR001C, strain vps1, hits give low values 0.975 | S. cerevisiae deletion strains, locus YKR026C, strain gcn3, hits give low values 0.968 | S. cerevisiae deletion strains, locus YKR091W, strain srl3, hits give low values 0.983 | S. cerevisiae deletion strains, locus YLL001W, strain dnm1, hits give low values 0.984 | S. cerevisiae deletion strains, locus YLL026W, hits give low values 0.986 | S. cerevisiae deletion strains, locus YLL041C, strain sdh2, hits give low values 0.994 | S. cerevisiae deletion strains, locus YLR027C, strain aat2, hits give low values 0.993 | S. cerevisiae deletion strains, locus YLR039C, strain RIC1, hits give low values 1 | S. cerevisiae deletion strains, locus YLR058C, strain SHM2, hits give low values 0.982 | S. cerevisiae deletion strains, locus YLR102C, strain apc9, hits give low values 0.982 | S. cerevisiae deletion strains, locus YLR221C, strain rsa3, hits give low values 0.972 | S. cerevisiae deletion strains, locus YLR258W, strain gsy2, hits give low values 0.995 | S. cerevisiae deletion strains, locus YLR262C, strain YPT6 (second series), hits give low values 1 | S. cerevisiae deletion strains, locus YLR268W, strain sec22, hits give low values 0.976 | S. cerevisiae deletion strains, locus YLR320W, strain mms22, hits give low values 0.986 | S. cerevisiae deletion strains, locus YLR330W, strain CHS5, hits give low values 0.994 | S. cerevisiae deletion strains, locus YLR342W, strain FKS1, hits give low values 0.984 | S. cerevisiae deletion strains, locus YLR357W, strain rsc2, hits give low values 0.987 | S. cerevisiae deletion strains, locus YLR370C, strain arc18, hits give low values 0.994 | S. cerevisiae deletion strains, locus YLR371W, strain rom2, hits give low values 0.959 | S. cerevisiae deletion strains, locus YLR384C, strain iki3, hits give low values 0.994 | S. cerevisiae deletion strains, locus YLR418C, strain cdc73, hits give low values 1.03 | S. cerevisiae deletion strains, locus YML016C, strain PPZ1, hits give low values 0.968 | S. cerevisiae deletion strains, locus YML032C, strain rad52, hits give low values 0.963 | S. cerevisiae deletion strains, locus YML120C, strain ndi1, hits give low values 0.996 | S. cerevisiae deletion strains, locus YML124C, strain tub3, hits give low values 0.975 | S. cerevisiae deletion strains, locus YMR058W, strain fet3, hits give low values 0.989 | S. cerevisiae deletion strains, locus YMR078C, strain ctf18, hits give low values 0.988 | S. cerevisiae deletion strains, locus YMR125W, strain sto1, hits give low values 0.993 | S. cerevisiae deletion strains, locus YMR129W, hits give low values 1.01 | S. cerevisiae deletion strains, locus YMR205C, strain PFK2, hits give low values 0.967 | S. cerevisiae deletion strains, locus YMR223W, strain ubp8, hits give low values 1 | S. cerevisiae deletion strains, locus YMR231W, strain pep5, hits give low values 0.988 | S. cerevisiae deletion strains, locus YMR307W, strain GAS1, hits give low values 0.972 | S. cerevisiae deletion strains, locus YNL067W, strain RPL9B, hits give low values 1.02 | S. cerevisiae deletion strains, locus YNL071W, strain lat1, hits give low values 0.987 | S. cerevisiae deletion strains, locus YNL153C, strain GIM3, hits give low values 1.01 | S. cerevisiae deletion strains, locus YNL209W, strain ssb2, hits give low values 1 | S. cerevisiae deletion strains, locus YNL233W, strain BNI4, hits give low values 1.02 | S. cerevisiae deletion strains, locus YNL248C, strain rpa49, hits give low values 1.01 | S. cerevisiae deletion strains, locus YNL250W, strain rad50, hits give low values 1.02 | S. cerevisiae deletion strains, locus YNL271C, strain bni1, hits give low values 0.988 | S. cerevisiae deletion strains, locus YNL298W, strain CLA4, hits give low values 0.982 | S. cerevisiae deletion strains, locus YNL307C, strain MCK1, hits give low values 0.992 | S. cerevisiae deletion strains, locus YNL322C, strain KRE1 (second series), hits give low values 0.979 | S. cerevisiae deletion strains, locus YNL322C, strain KRE1, hits give low values 0.999 | S. cerevisiae deletion strains, locus YNR049C, strain mso1, hits give low values 0.994 | S. cerevisiae deletion strains, locus YNR052C, strain pop2, hits give low values 1.01 | S. cerevisiae deletion strains, locus YOL006C, strain TOP1, hits give low values 1.05 | S. cerevisiae deletion strains, locus YOL012C, strain htz1 0.767 | S. cerevisiae deletion strains, locus YOL147C, strain pex11, hits give low values 0.991 | S. cerevisiae deletion strains, locus YOR001W, strain rrp6, hits give low values 1.01 | S. cerevisiae deletion strains, locus YOR061W, strain CKA2, hits give low values 0.939 | S. cerevisiae deletion strains, locus YOR069W, strain VPS5, hits give low values 1 | S. cerevisiae deletion strains, locus YOR070C, strain gyp1, hits give low values 0.999 | S. cerevisiae deletion strains, locus YOR080W, strain dia2, hits give low values 0.989 | S. cerevisiae deletion strains, locus YOR083W, strain WHI5, hits give low values 1.02 | S. cerevisiae deletion strains, locus YOR106W, strain vam3, hits give low values 1 | S. cerevisiae deletion strains, locus YOR136W, strain idh2, hits give low values 0.993 | S. cerevisiae deletion strains, locus YOR144C, strain elg1, hits give low values 0.98 | S. cerevisiae deletion strains, locus YOR184W, strain ser1, hits give low values 0.967 | S. cerevisiae deletion strains, locus YOR265W, strain rbl2, hits give low values 0.999 | S. cerevisiae deletion strains, locus YOR270C, strain vph1, hits give low values 0.828 | S. cerevisiae deletion strains, locus YOR290C, strain snf2, hits give low values 0.923 | S. cerevisiae deletion strains, locus YOR316C, strain cot1, hits give low values 0.981 | S. cerevisiae deletion strains, locus YPL051W, strain arl3, hits give low values 1.03 | S. cerevisiae deletion strains, locus YPL055C, strain LGE1, hits give low values 0.957 | S. cerevisiae deletion strains, locus YPL078C, strain atp4, hits give low values 0.999 | S. cerevisiae deletion strains, locus YPL106C, strain sse1, hits give low values 1 | S. cerevisiae deletion strains, locus YPL240C, strain hsp82, hits give low values 1 | S. cerevisiae deletion strains, locus YPR119W, strain clb2, hits give low values 0.994 | S. cerevisiae deletion strains, locus YPR141C, strain kar3, hits give low values 0.982 | S. cerevisiae deletion strains, locus YPR163C, strain tif3, hits give low values 0.975 | S. cerevisiae deletion strains, locus YPR167C, strain met16, hits give low values 0.99 | S. cerevisiae deletion strains, strain wtn01, hits give low values 0.949 | S. cerevisiae strains, strain wild type, hits give low values 0.976

From PubChem BioAssay AID1159580 (chemical genetic matrix, 2015)
